Experimental data from PubChem BioAssay (NCI).
About 83,000 compounds went through this panel and 20% of them were active in at least one assay; those are over-represented in the sample as a whole.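 Plates (96-well) were seeded with cells, treated with compound at one concentration, and incubated for 48 hours before percent growth was determined.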 Values without a mark were called inactive. Calls of active or inactive are those of the source.

tested on: HT29 colon; assay: NCI-60 one-dose screen, 48 h (100 = growth as untreated, 0 = no growth, -100 = all killed); details: 10 µM unless noted
Experimental: Growth inhibition of the HT29 human tumor cell line is measured as a screen for anti-cancer activity. Cells are grown in 96 well plates and exposed to the test compound for 48 hours. Compounds are tested at a single concentration, which is 10^-5 M for most compounds. The reported endpoint is percent growth (GI% or GIPRCNT), where numbers from 0 - 100% represent growth inhibition, and numbers from -100% - 0 represent cell death. For example, a value of 40 represents 60% growth inhibition. A value of 0 means no net growth occurred over the course of the experiment. A value of -40 indicates 40% of cells at the beginning of the experiment died by the end of the experiment. A value of -100 means all cells are dead at the end of the experiment.
NCI-60 Human Tumor Cell Lines Screen was performed using the standard one-dose NCI protocol, which is described in more detail at https://dtp.cancer.gov/discovery_development/nci-60/default.htm.
Compounds with GIPRCNT values below 10 were considered active. Activity score was based on GIPRCNT using the following formula: […]
Score is 0 for GIPRCNT values of 100 or above, 50 for GIPRCNT values of 0, and 100 for GIPRCNT values of -100.

With `O=[N+]([O-])c1cc([N+](=O)[O-])c(Cl)c(Cl)c1Cl` the growth was -85.5% (active).
In the case of `C[CH2][Pb]([CH2]C)([CH2]C)[O]C(=O)COC`, the growth is reported as 0.481% (active).
With `CC(C)[C@]12O[C@H]1[C@@H]1O[C@]13[C@]1(O[C@H]1C[C@H]1C4=C(CC[C@@]13C)C(=O)OC4)[C@@H]2OC(=O)OC(C)(C)C` the growth was 1.27% (active).
In the case of `CC1(C)N=C(N)N=C(N)N1c1ccc(CCCCc2ccc(S(=O)(=O)F)cc2)cc1`, the growth is reported as 8.88% (active).
With `CC(=O)O[C@@H]1C2=C(C)C3(CC3)[C@@](C)(O)C(=O)C2=C[C@@]1(C)CO` the growth was 5.12% (active).
For `C=C=[CH][Sn]([c]1ccccc1)([c]1ccccc1)[c]1ccccc1`, the growth was -72.1% (active).
In the case of `N#CC1=C(N)Oc2cc3c(cc2C1c1cccs1)OCO3` (stereo not given), the growth is reported as 8.98% (active).
In the case of `C/C1=C/C(=O)O[C@@H]2C[C@@H](CC[C@H](C)/C=C\C=C\CC1)O[C@@](OCCc1ccccc1)([C@@H]1CSC(=O)N1)C2`, the growth is reported as 8.63% (active).
With `CCC[CH2][Sn]([CH2]CCC)([CH2]CCC)[O]C(=O)c1ccc(Cl)cc1Cl` the growth was -64.7% (active).

`O=C(NCc1ccc([N+](=O)[O-])cc1)Nc1ccc(S(=O)(=O)F)cc1` and `Nc1cccc(CC(=O)Nc2ccc(S(=O)(=O)F)cc2)c1` are the same in growth: 91.9% for the first, 91.9% for the second.

Compared with `O=C(CCc1ccco1)NC1CCN(CC2(c3ccc(Cl)cc3)CCC2)CC1`, `OC1CCCCC1N1CCC(c2ccccc2)CC1` (stereo not given) is higher in growth: 10.5% for the first, 97.3% for the second.

First: CC1(C)N=C(N)N=C(N)N1c1ccc(CCC(=O)Nc2cccc(S(=O)(=O)F)c2)cc1
Second: Nc1nc(N)c(-c2ccc(Cl)c(Cl)c2)c(/C=C/c2ccc(S(=O)(=O)F)cc2)n1
The growth of the first is higher: 66.2% for the first, 59.4% for the second.

Compared with `CC(C)N=C(NC(C)C)N1CC1`, `CC(=O)[O][Hg][c]1nc2c(c(=O)n(C)c(=O)n2C)n1C` is lower in growth: 111% for the first, 95.6% for the second.

Compared with `CCCCOC(=O)c1ccccc1C(=O)O.CCCCOC(=O)c1ccccc1C(=O)O.[Cu+2]`, `Oc1ccccc1OB(Oc1ccccc1O)N(CCCl)CCCl` is lower in growth: 107% for the first, 85.9% for the second.

Compared with `c1cnc2c(c1)ccc1ncccc12`, `O=C(O)C1(Br)CC12c1ccccc1-c1ccccc12` (stereo not given) is lower in growth: 109% for the first, 104% for the second.

Going from `C[C@]12CC[C@H]3[C@@H](C[C@@H]4N=C(c5ccc(O)cc5)S[C@@]45C[C@H](O)CC[C@]35C)[C@@H]1CC[C@@H]2O` to `C[C@]12CC[C@@H]3C4=C(CC[C@H]3[C@@H]1CC[C@@H]2O)CC(=O)CC4`, the growth rises from 19.9% to 105%.

First: Cc1nnc([S-])s1.[Au+].c1ccc([PH+](c2ccccc2)c2ccccc2)cc1
Second: Nc1ccc([N+](=O)[O-])c2c1Oc1ccccc1O2
The growth of the first is lower: 12% for the first, 103% for the second.

Compared with `C=CCC1(CC)C(=O)NC(=S)NC1=O`, `CC(C)CCC1(CCO)C(=O)NC(=S)NC1=O` is higher in growth: 98% for the first, 99.3% for the second.

Compared with `COc1cc2c(cc1OC)CN(C)C(C)C2` (stereo not given), `COc1cc(CNCCc2ccc(Cl)cc2)cc(OC)c1O` is lower in growth: 93.2% for the first, 64.4% for the second.

Going from `CCCCNCCc1ccccn1` to `CCCCn1cc(C(=O)/C(C#N)=C/c2cc3ccccc3nc2Cl)c2cc(OC)ccc21`, the growth falls from 102% to 89.9%.

First: O=C(O)CC(Br)C(=O)CBr (stereo not given)
Second: CC12CCC(=O)C=C1CCC1C2CCC2(C)C(C(=O)COC(=O)Cc3ccc(N(CCCl)CCCl)cc3)CCC12 (stereo not given)
The growth of the first is higher: 109% for the first, 88.5% for the second.

First: CC(=O)OC1CCC2(C)C(=CCC3C4CC(CN5CC5)C(=O)C4(C)CCC32)C1 (stereo not given)
Second: CC(=O)O[C@H]1CCC2C3CCC4=C/C(=N/O)CCC4(C)C3CCC21C (stereo not given in full)
The growth of the first is higher: 85.2% for the first, 76% for the second.

Compared with `O=C1c2ccccc2C(=O)N1[N+](=O)[O-]`, `O=S(=O)(O)c1ccc(-c2ccc([As](=O)(O)O)cc2)cc1` is lower in growth: 102% for the first, 99.1% for the second.

Compared with `CCN(CC)c1ccc(C=C2C(=O)NC(=S)NC2=O)cc1`, `Cc1cccc(N=C2c3cc([N+](=O)[O-])ccc3-c3c2cc([N+](=O)[O-])cc3[N+](=O)[O-])c1` is lower in growth: 92.2% for the first, 21.3% for the second.

`CCOc1cc(/C=N\Nc2nnc(C)n2N)c(C)cc1N(CCCl)CCCl` was tested, and the growth was 23.9%.
